Compound activity: PubChem, National Center for Advancing Translational Sciences (NCATS)
Rab9 prom act: activators of Rab9 promoter; Huh7 Rab9 promoter-luciferase reporter, luminescence, 24 h; Potency, µM (series often up to 9.22 µM), without a hit: top-dose activation, negative = inhibition, actives largely listed as activators; hit rate 2.8% among 320,000; AID 485297; also: % of control where 0% means no effect; nearly all actives have a fitted effect of over 60% in size
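Quantitative HTS format; Huh7 Rab9-luciferase reporter cells (1500/well) receive compound 2 h post-plating, incubate 24 h at 37 °C, then get luciferase reagent for 10 min before luminescence reading.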
ELG1 genotox: induces genotoxicity in HEK293T cells with luciferase-tagged ELG1; HEK293T ELG1-luciferase reporter, luminescence, 16 h; Potency, µM (series often up to 46 µM), inactives show at the highest dose activity change, positive = activation, hits mostly activators; hit rate 1.3% among 330,000; also: % of control where 0% means no effect; nearly all actives have a fitted effect of over 60% in size
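Genotoxic stress is detected as increased luminescence from luciferase-tagged ELG1 in HEK293T cells, measured with ONE-Glo after a 16 hr treatment at 37 °C.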
ELG1 DNA repair: inhibitors of ELG1-dependent DNA repair in HEK293T cells. HEK293T ELG1-luciferase reporter, luminescence, 16 h; DNA damage induced by 5-fluorouridine. Potency, µM (highest dose often 46.1 µM), for the others: top-dose activity change, negative = inhibition, most hits filed as inhibitors. hit rate 2.3% among 330,000; also: % is scaled to controls: 0 for no effect and ±100 for the full control effect; nearly all actives have a fitted effect of over 55% in size
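Reporter activity after DNA damage by 5-fluorouridine is monitored. Compound-treated cells incubate 16 hr at 37 °C, then ONE-Glo is added for 30 min before luminescence reading.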
FLuc modulator: inhibits or activates purified firefly luciferase, miR-21 counter-screen; P08659; purified FLuc, Km substrates, luminescence inhibition; Potency, µM (titrated, usually from 57.5 µM), inactives show at the top dose activity change, negative = inhibition, most hits filed as inhibitors; hit rate 6.9% among 360,000; AID 588342;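 also: plate controls were vehicle for no effect and reference inhibitor for full effect; nearly all actives have a fitted effect of over 55% in size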
Target sequence (P08659 whole entry, looked up): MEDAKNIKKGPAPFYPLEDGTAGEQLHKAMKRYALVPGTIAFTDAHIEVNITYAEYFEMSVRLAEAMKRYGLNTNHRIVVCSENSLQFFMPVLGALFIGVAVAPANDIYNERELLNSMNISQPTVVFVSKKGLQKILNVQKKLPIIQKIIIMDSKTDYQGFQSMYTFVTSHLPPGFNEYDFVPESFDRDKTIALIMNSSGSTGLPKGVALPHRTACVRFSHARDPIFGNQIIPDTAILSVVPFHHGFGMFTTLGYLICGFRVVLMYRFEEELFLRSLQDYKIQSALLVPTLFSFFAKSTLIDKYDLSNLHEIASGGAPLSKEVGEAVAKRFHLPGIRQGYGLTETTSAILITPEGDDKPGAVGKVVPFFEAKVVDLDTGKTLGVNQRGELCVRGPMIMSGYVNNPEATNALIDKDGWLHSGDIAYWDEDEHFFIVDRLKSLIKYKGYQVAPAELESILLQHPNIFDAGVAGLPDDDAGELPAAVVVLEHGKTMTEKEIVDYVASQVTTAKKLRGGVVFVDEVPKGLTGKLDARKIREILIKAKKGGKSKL
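Biochemical qHTS of compounds, final roughly 60 µM downward over six points, against 10 nM purified firefly luciferase using Km concentrations of substrates (10 uM D-luciferin, 10 uM ATP) in Tris acetate pH 7.5 buffer; luminescence output.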
NPC1 promoter act: activators of NPC1 promoter | Huh7 NPC1 promoter luciferase reporter, 24 h | Potency, µM (highest dose often 9.22 µM), inactives show at the top dose activation, most hits filed as activators | hit rate 2.4% among 320,000 | AID 485313; also: % of control where 0% means no effect; nearly all actives have a fitted effect of over 60% in size
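Luciferase expression driven by the NPC1 promoter was measured in stably transfected Huh7 cells after a 24 h compound incubation, using a luciferase reagent and a luminescence read.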
SMN2 splice up: SMN2 splice variant enhancement; hit rate 2.8% among 210,000; AID 1458; Potency, µM (series often up to 46.1 µM), for the others: at the top dose activity change, positive = activation, most hits filed as activators; HEK293 SMN2-luciferase splicing reporter, luminescence, 30-36 h; also: % of control where 0% means no effect; nearly all actives have a fitted effect of over 55% in size
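HEK293 cells carry an SMN2 minigene-luciferase reporter in which exon 7 inclusion puts luciferase in frame. Cells were seeded at 2000 cells/well, attached for 10-12 hours, then exposed to compounds for 30-36 hours at 37C before ONE-Glo luminescence.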
* = called active by the depositor; ? = inconclusive; . = not tested or not shown; [ ] = dose if it differs, or a comment. Compounds with a hit are over-represented: about 9.3% of the library has one in this group of screens. Calls follow the shape of the dose curve; as a rule, active = well fitted curve in the direction sought with a large enough effect; inconclusive = small, poorly fitted or top-dose-only effect, or another doubt; inactive = no such curve, though single readings can be large; an effect the other way counts as inactive or inconclusive. Potency is read from the fitted curve at half-maximal effect.

SMILES | Rab9 prom act | ELG1 genotox | ELG1 DNA repair | FLuc modulator | NPC1 promoter act | SMN2 splice up
Cc1nc2ccccc2c2oc(C(=O)NCc3ccccn3)cc12 | -4.0% | -22.1% | 18.4µM* | 1.8% | -1.1% | -37.5%
Fc1ccccc1CSc1nc2ncccc2[nH]1 | ? | 10.3µM* | ? | 15.1µM* | ? | 22.4µM*
CN1C(=O)C(O)(C2COC(C)(C)CC2=O)c2cc(Br)ccc21 (stereo unspecified) | 0.8% | 13.6% | 9.4% | -2.8% | 3.2% | ?
CN(C)c1ccc(NC(=O)c2ccc(N3CCOCC3)nc2)cc1 | 16.1% | 21.9% | ? | 15.1µM* | 22.1% | .
O=C(OCc1c(-c2ccccc2)ncc2ccccc12)c1cccc(Br)c1 | 0.2% | -2.4% | 9.2µM* | 3.9% | 3.3% | .
O=C(/C=C/c1ccco1)NC(=S)Nc1cccc(C(=O)O)c1 | 2.82µM* | ? | ? | 10.7µM* | 3.98µM* | .
COc1ccc(CNC(=O)c2ccc(CN3CCOCC3)cc2)cc1 | 5.8% | 10.5% | ? | -13.2% | 4.4% | -16.8%
CCOc1ccc(NC(=O)c2ccc(N)cc2)cc1 | ? | ? | ? | 9.53µM* | ? | ?
Cc1cc(=O)oc2cc(NC(=O)c3ccccc3C(=O)O)ccc12 | -2.0% | -2.6% | 3.7% | 10.7µM* | 2.1% | .
COc1cccc(N2CC(C(=O)Nc3nnc(SCC(=O)N4CCCC4)s3)CC2=O)c1 (stereo unspecified) | -0.6% | 8.4% | 5.9% | -1.0% | -2.0% | .
COc1cccc(NC(=S)NC(=O)/C=C/c2ccco2)c1 | 24.9% | ? | ? | 16.9µM* | 4.6% | .
N#Cc1ccc(C23CC4(C2)[C@H](CN(Cc2ccc(C(F)(F)F)cc2)[C@@H]4c2ccccc2)C3c2ccc(C(F)(F)F)cc2)cc1 (stereo partly specified) | -1.0% | -1.5% | 10.3% | 0.3% | -2.1% | -14.2%
CC1CCc2sc(C(=O)N3CCC(C(N)=O)CC3)cc2C1 (stereo unspecified) | 0.501µM* | ? | ? | 16.9µM* | 0.398µM* | .
Cc1cc(C)cc(C(=O)NC(CC(N)=O)c2ccc(NC3CCCCCCCCCCC3)c([N+](=O)[O-])c2)c1 (stereo unspecified) | -1.2% | -1.0% | ? | 0.3% | 0.4% | .
CCOc1cccc(CNCc2ccc(C(=O)O)cc2)c1 | -3.4% | ? | 10.8% | 2.9% | 5.4% | -52.9%
COc1ccc(-c2cccc(NS(=O)(=O)c3cccc([N+](=O)[O-])c3)c2)nn1 | -3.0% | -0.9% | 1.2% | -15.5% | -0.1% | .
O=C(Nc1nccs1)c1ccc(COc2ccccc2)o1 | 4.47µM* | ? | ? | ? | 2.51µM* | .
O=C(Nc1ccc(-c2nc3ccccc3s2)c(O)c1)c1ccc(Br)cc1 | . | . | . | -2.3% | . | -4.4%
Nc1ccc(C#Cc2ccccc2)cc1 | 29.9% | ? | ? | 15.1µM* | 21.7% | 23.9%
COc1ccc(NC(=O)C(=O)Nc2cccc3cccnc23)cc1OC | ? | 6.6% | 4.0% | -12.8% | 0.5% | .
CCOC(=O)Cc1nn(CC)c(=O)c2ccccc12 | -11.1% | 2.3% | 14.1% | -0.7% | -0.8% | .
COc1ccc(CNC(=O)c2sc3nc4c(c(C(F)(F)F)c3c2N)CCC4)cc1OC | -5.1% | 4.3% | ? | 21.3µM* | -0.4% | -76.4%
OC1CCN(c2c3c(nc4cc(-c5ccc(Cl)cc5)nn24)CCC3)CC1 | 1.4% | -0.7% | 18.4µM* | ? | -2.2% | -12.2%
CCc1ccc2oc(-c3cc(NC(=O)c4cc(OC)c(OC)c(OC)c4)ccc3O)nc2c1 | . | . | . | 3.79µM* | . | -7.2%
COc1cc2c(cc1NC(=O)CCC(=O)O)oc1ccccc12 | -7.5% | 7.1% | 8.7% | ? | -1.0% | .
SMILES | Rab9 prom act | ELG1 genotox | ELG1 DNA repair | FLuc modulator | NPC1 promoter act | SMN2 splice up
C[C@H]1Cc2c(-c3ccccc3)nc3c(c2CO1)CN(C(=O)c1cc(I)ccc1F)CC3 | . | . | . | . | . | 3.3%[9.22 µM]
O=C(COC(=O)c1ccccn1)c1ccc([N+](=O)[O-])cc1 | 2.7% | -0.7% | 0.2% | ? | -9.6% | .
O=C(N/C(=C/c1ccc(Cl)cc1)C(=O)N1CCCC1)c1ccccc1 | -2.8% | 0.6% | -1.1% | 5.6% | -2.4% | .
CC(C)(C)C(=O)Nc1ccc(C(=O)COC(=O)C2CC2)cc1 | 3.55µM* | 10.8% | ? | 7.57µM* | ? | .
O=C(Nc1nc(COc2ccccc2)cs1)C1CCC1 | ? | ? | ? | 12µM* | ? | 12.8%
CC1CCCN(CCCNC(=O)c2ccc(NC(=O)C3=CSCCO3)cc2)C1 (stereo unspecified) | -7.6% | 4.9% | ? | 0.3% | -0.4% | .
COc1ccc(Br)c(C(=O)Nc2cccc(S(=O)(=O)N3CCOCC3)c2)c1 | -2.2% | -1.0% | -4.5% | 5.8% | -3.0% | .
CCc1cc2c(=O)n(-c3ccc(Br)cc3)cnc2s1 | 2.51µM* | ? | ? | ? | 2.51µM* | 5.01µM*
CCc1ccc(-c2csc(NC(=O)Oc3ccccc3)n2)cc1 | ? | ? | ? | 6.01µM* | ? | .
O=C(c1ccccn1)c1cc2ccccc2n1S(=O)(=O)c1ccccc1 | -0.3% | -3.4% | 16.8% | -19.9% | 9.9% | 7.6%
COc1ccc(-c2nnc(SC(C)C(=O)NNC(=O)c3ccc(C)cc3)o2)cc1 (stereo unspecified) | 13.9% | 2.1% | 29.8% | -19.4% | 2.6% | -27.2%
COc1ccc2cc(C3=CCCCC3)ncc2c1 | ? | ? | ? | 0.849µM* | 2µM* | .
Cn1nnnc1Sc1ncnc2scc(-c3ccc(C(F)(F)F)cc3)c12 | 2.5% | -13.9% | 6.51µM* | -0.5% | -3.0% | .
Cn1cccc1C(=O)N1CCC2(CC1)CCN(C(c1ccccc1)c1ccccc1)CC2 | . | . | . | . | . | -34.8%
CC(C)(C)c1ccc(/C=N/Nc2cccc(C(=O)O)c2)cc1 | 1.12µM* | 0.146µM* | ? | 0.169µM* | 0.501µM* | 0.1µM*
CCN(C(=O)c1c(N)cnn1C)c1ccccc1 | -4.3% | 7.8% | -1.1% | -2.0% | 0.5% | -0.1%
NC(=O)C1CCN(C(=O)c2cc3c(s2)CCCCC3)CC1 | 3.55µM* | 17.9% | ? | ? | ? | .
CC(C)(C)C(=O)Nc1ccc2c(c1)OCCOCCOc1cc(NC(=O)C(C)(C)C)ccc1OCCOCCO2 | -8.9% | -1.4% | 7.3µM* | 4.3% | -3.1% | -12.3%
O=C(Nc1ccc2c(c1)OCCO2)c1ccccc1F | 0.562µM* | 1.84µM* | ? | 3.38µM* | 0.794µM* | 12.6µM*
